Assay outcomes (PubChem BioAssay)
Sampled rows, rich in hits. Any-hit rate of the full collection: about 6.2%.
VP16 counter = counter-screen for ROR gamma inhibitors: Gal4-VP16 reporter; AID 2546; actives 3.5% (n = 310,000); Drosophila S2 Gal4-VP16 UAS-luciferase, luminescence, 20 h; Potency, µM (highest dose often 53.6 µM), inactives show top-dose activity, negative = inhibition, actives largely listed as inhibitors;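 note: Gal4-VP16 expression switched on by copper sulfate through the metallothionein promoter; nearly all actives have a fitted effect of over 50% in size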
KinaseGlo FLuc = Kinase-Glo luciferase inhibition (counter-screen); Q27757; actives 0.28% (n = 200,000); Potency, µM (doses to about 38.3 µM), inactives show at the highest dose activity change, negative = inhibition, most hits filed as inhibitors; AID 1379; Kinase-Glo luciferase, ATP luminescence, 8 min; note: nearly all actives have a fitted effect of over 60% in size
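Kinase-Glo luciferase light output from ATP and luciferin was measured with 10 uM ATP, within the enzyme's linear range. Buffer: 50 mM imidazole pH 7.2, 50 mM KCl, 7 mM MgCl2, 0.01% Tween 20, 0.05% BSA; luminescence read after 8 min at ambient temperature.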
RORg inh = ROR gamma (mouse) transcription inhibition. P51450. Drosophila S2 Gal4-RORgamma UAS-luciferase reporter, 20 h. Potency, µM (titrated, usually from 53.6 µM), for the others: at the top dose activity change, negative = inhibition, actives largely listed as inhibitors. actives 5.4% (n = 310,000). AID 2551; note: nearly all actives have a fitted effect of over 60% in size
Target sequence (P51450 whole entry, looked up, the tested form may be a part): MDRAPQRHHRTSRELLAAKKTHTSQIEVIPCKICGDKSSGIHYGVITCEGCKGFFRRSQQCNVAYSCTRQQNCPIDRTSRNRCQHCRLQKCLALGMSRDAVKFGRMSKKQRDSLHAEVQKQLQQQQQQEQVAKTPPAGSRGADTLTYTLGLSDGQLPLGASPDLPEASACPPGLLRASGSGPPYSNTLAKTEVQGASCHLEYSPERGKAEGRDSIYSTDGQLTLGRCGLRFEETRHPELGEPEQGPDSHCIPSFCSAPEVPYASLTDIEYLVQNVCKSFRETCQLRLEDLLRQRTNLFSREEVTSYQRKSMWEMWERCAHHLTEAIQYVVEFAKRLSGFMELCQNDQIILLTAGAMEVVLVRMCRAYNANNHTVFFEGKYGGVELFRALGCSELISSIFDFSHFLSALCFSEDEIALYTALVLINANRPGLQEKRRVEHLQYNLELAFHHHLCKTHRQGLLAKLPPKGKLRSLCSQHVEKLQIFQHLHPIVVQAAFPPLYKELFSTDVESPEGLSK
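Read-out: Photinus luciferase luminescence; inhibitors lower reporter signal. Insect Schneider cells with Gal4-ROR gamma fusion under metallothionein promoter, UAS reporter; 700 uM final copper sulfate induction, 20 hr, ambient temperature.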
* = called active by the depositor; ? = inconclusive; · = not tested or not shown; [ ] = remark or other dose. Calls come from the whole dose curve; as a rule, active = well fitted curve in the direction sought with a large enough effect; inconclusive = small, poorly fitted or top-dose-only effect, or another doubt; inactive = no such curve, though single readings can be large; an effect the other way counts as inactive or inconclusive. % is set by controls: 0 for no effect and ±100 for the full control effect; potency is the fitted concentration of half-maximal effect.

SMILES	VP16 counter	KinaseGlo FLuc	RORg inh
O=c1[nH]c2ccccc2nc1/C=C/c1ccccc1	-8%	·	-1%
COc1ccc(NC(=O)CN2C(=O)NC(c3ccccc3)(c3ccccc3)C2=O)cc1OC	-5%	·	1%
COc1ccc(C(C)=O)cc1COC(=O)Cc1cc(OC)c(OC)c(OC)c1	7%	·	18%
c1ccc(CNc2ncnc3ccccc23)cc1	11µM*	0%	-45%
CCOc1ccc(-c2c(C(=O)N/N=C/c3sccc3C)nnn2-c2nonc2N)cc1	8.9µM*	·	3.2µM*
Cc1ccccc1OCC(=O)N/N=C/c1cccc2cccnc12	14µM*	·	11µM*
CC1=CC(=O)C2=C(C)CC[C@@H]3[C@@H](OC(=O)[C@H]3C)[C@H]12	1%[17 µM]	3%[17.1 µM]	-17%[16.9 µM]
CCOC(=O)c1c(C)[nH]c(C2=NNC(=Nc3ccc(OCC)cc3)SC2)c1C	?	-1%	?
O=C(CC(=O)c1ccccc1O)c1cccc(F)c1	?	-7%	7.1µM*
CCC(C)n1ncn(-c2ccc(N3CCN(c4ccc(OC)cc4)CC3)cc2)c1=O (stereo not drawn)	-5%	0%	9%
CN(C)C(=O)CCSc1nnc(-c2ccncc2)o1	6%	4%	5%
CCOc1ccc2nc(NC(=O)c3cccnc3)sc2c1	-14%	-13%	?
Cc1ccc(C2CC(c3ccc(NS(C)(=O)=O)cc3)=NN2C(=O)c2ccco2)cc1 (stereo not drawn)	4%	0%	25%
COc1ccc(-n2c(C)cc(C3=NNC(=NC4CC4)SC3)c2C)cc1	?	-6%	-20%
Cn1cccc1C(=O)N/N=C/c1c(Cl)cccc1Cl	1%	·	-20%
CCc1ccccc1NC(=S)NC1CC2CCCC(C1)N2Cc1cccs1 (stereo not drawn)	?	2%	11µM*
Cc1nc(=S)c2c([nH]1)-c1ccccc1CC21CCCCC1	1µM*	·	0.2µM*
O=C(Nc1nnc(-c2ccccc2)s1)c1ccc(F)cc1	5%	1%	-7%
COC(=O)c1ccccc1C(=O)N1CCCC(C(=O)c2ccc(OC)c(OC)c2)C1 (stereo not drawn)	-9%	·	3%
Cc1ccc(NS(=O)(=O)c2cccc(C(=O)NNC(=O)NC3CCCCC3)c2)c(C)c1	-15%	-1%	20%
O=C(NC(=S)Nc1ccc(N2CCOCC2)c(Cl)c1)c1cccs1	14µM*	5%	?
O=C(CCCN1C(=O)/C(=C\c2cccs2)SC1=S)Nc1ccccn1	?	-1%	?
CC(=O)O[C@@H]1CC[C@@]2(C)[C@H](C1)[C@H](OC(C)=O)C[C@@H]1[C@@H]2C[C@H]2[C@@H]3CN4C[C@H](C)CC[C@H]4[C@H](C)[C@H]3CC[C@@]12O	-1%	·	-3%
CCc1cccc2cc(C(O)CNC(C)(C)C)oc12 (stereo not drawn)	-2%	·	8%
C[C@@H](NC(=O)c1nc[nH]c1C(=O)N[C@@H](Cc1ccccc1)C(=O)OCc1ccccc1)c1ccccc1	7.1µM*	·	5.6µM*
SMILES	VP16 counter	KinaseGlo FLuc	RORg inh
O=C(CNC(=O)c1nc[nH]c1C(=O)N1CCN(c2ccccc2)CC1)OCc1ccccc1	-4%	·	?
COCC(=O)Nc1nc2ccc(C)cc2s1	?	-19%	?
Cc1ccc(Cc2cnc(NC(=O)C3=NCCN3)s2)cc1	3%	0%	14%
Cc1cc(Cl)ccc1OCC(=O)NC(=S)Nc1ccc(Cl)cn1	-6%	·	5.6µM*
COc1ccccc1NC(=O)CNC(=O)c1ccccc1C	5%	1%	-4%
CC(C)(C)c1ccc(-c2noc(CCC(=O)Nc3cccnc3)n2)cc1	?	·	0.063µM*
CCn1c(C(C)NC(=O)c2cccc(C)c2)n[nH]c1=S (stereo not drawn)	-18%	-4%	-32%
CCOC(=O)c1c(-c2ccc(C)o2)csc1NC(=O)CN1CCN(CC)CC1	5%	4%	-1%
S=C1NC2(CCCCCC2)N=C1c1ccccc1	?	-4%	2µM*
O=C(CCN1C(=O)/C(=C/c2ccccc2)SC1=S)NNC(=O)c1ccncc1	-8%	1%	-6%
CC1CCCC(NC(=O)CCCn2c(=S)[nH]c3ccccc3c2=O)C1C (stereo not drawn)	-10%[10 µM]	-3%	10µM*
Cc1ccccc1NC(=S)N(C)Cc1cccs1	2%	-3%	?
Cc1cc2[nH]c(=O)c(=O)[nH]c2cc1S(=O)(=O)NC1CCCCC1C (stereo not drawn)	?	·	-43%
COc1cccc(Nc2ncc3nc(C)c(=O)n(-c4ccccc4)c3n2)c1	-2%	·	42%
CCN(CC)S(=O)(=O)c1cccc(C(=O)NC2CCCCC2)c1	6%	-2%	?
C=C1C(=O)O[C@@H]2[C@@H]1CC/C(C)=C\CC[C@@]1(C)O[C@H]21	3.5µM*	-1%[17.1 µM]	3.2µM*
COc1ccccc1C(=O)Nc1nnc(S(=O)(=O)N2CCN(c3ccc(F)cc3)CC2)s1	11%	·	2%
COc1cc2cc(/C=C/C(=O)c3ccco3)c(Cl)nc2cc1OC	7.9µM*	-6%	?
Cc1c(Cl)cccc1NC(=S)/C(=C(\[O-])c1ccc(Cl)s1)[n+]1ccccc1	5.6µM*	-2%	?
Cc1ccc(C(=O)Nc2nc(-c3ccccn3)cs2)o1	?	·	13µM*
COc1ccc(C(=O)N2CCOC2CNC(=O)C(=O)NCc2ccccc2Cl)cc1 (stereo not drawn)	-2%	·	1%
CCCCCC(=O)CC[C@@H]1[C@@H](C/C=C\CCCC(=O)O)[C@@H](O)C[C@H]1O	-15%	2%	2%
COCCCNC(=S)Nc1ccccc1[N+](=O)[O-]	-7%	-2%	32%
CCc1nnc(NC(=O)CN2C(=O)/C(=C/c3ccc(OC)c(OC)c3)SC2=S)s1	3%	-3%	-2%
CN1CCC[C@@H]1c1cccnc1.O=C(O)c1ccccc1O.O=C([OH2+])c1ccccc1O.O=C([OH2+])c1ccccc1O.[Mn]	·	-4%[7.66 µM]	·
SMILES	VP16 counter	KinaseGlo FLuc	RORg inh
CCOC(=O)N/N=C(\C)c1ccc(C)c([N+](=O)[O-])c1	-3%	2%	38%
Cc1ccc2oc(=O)c3cnn(CC(=O)NC4CCCCC4C)c3c2c1 (stereo not drawn)	0%	-6%	5%
Cc1ccc(C(=O)Nc2nc(C)c(C)s2)o1	?	?	-33%
CC1(NC(=S)Nc2ccccc2)CCS(=O)(=O)C1 (stereo not drawn)	-14%	·	0%
CC(=O)c1ccc(NC(=O)c2c(C)nn(-c3ccccc3)c2Cl)cc1	?	-1%	11µM*
Fc1ccccc1C1c2[nH]c3ccccc3c2CCN1Cc1ccoc1 (stereo not drawn)	-2%	0%	21%
N/C(=N\OC(=O)c1ccc(Cl)cc1)c1ccccn1	10µM*	6.3µM*	8.9µM*
COc1cccc(/C=N/NC(=O)CNC(=O)COc2ccccc2)c1O	1µM*	·	0.28µM*
COc1cccc(/C=C2/SC(=S)N(CC(=O)NNC(=O)c3ccccc3OC)C2=O)c1	?	·	10µM*
O=C(COc1ccccc1Cl)NCc1ccccc1	-4%	·	3%
Cc1ccc(O)c(C2=NNC(O)(C(F)(F)F)C2)c1 (stereo not drawn)	-23%	0%	0%
COc1ccccc1OCC(=O)OCC(=O)Nc1sccc1C(N)=O	-19%	-1%	14%[10 µM]
Cc1ccc(N=Nc2ccc(O)c(/C=N\NC(=O)c3ccc(N)cc3)c2)cc1C	2.2µM*	-3%	3.2µM*
CCNC(=S)Nc1nc2c(cc1C(=O)OCC)CCCC2	1.8µM*	0%	0.56µM*
